In the library only some 8.7% were active in any assay of this set; here they are far more common.
ALOX12 inh: inhibitors of human 12S-lipoxygenase ALOX12 | P18054 | purified 12hLO, xylenol orange hydroperoxide absorbance | Potency, µM (titrated, usually from 108 µM), usual class: inhibitors | actives 1.1% (n = 580,000) | AID 1671190
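Purified human 12hLO at 150 nM in 25 mM Hepes, 0.01% Triton X-100, pH 7.0, preincubated 15 min at room temperature with compound. Reaction started with 40 uM arachidonic acid, 30 min at room temperature. Hydroperoxide measured by Fe-xylenol orange, 573/405 nm absorbance ratio.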
G9a block: G9a (human) methyltransferase inhibition. Q96KQ7. G9a H3K9 monomethylation, AlphaScreen, 2 h. Potency, µM (series often up to 102 µM), hits mostly inhibitors. actives 8.8% (n = 350,000). AID 504332; also: nearly all actives have a fitted effect of over 75% in size
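Step 1: enzyme (final 20 nM) with compound, 15 min RT. Step 2: substrate peptide 500 nM and SAM 20 uM, 2 h RT. Step 3: anti-H3K9me1 antibody and AlphaScreen beads, 10 min, then plate read.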
Sfp PPTase inh: inhibitors of Bacillus subtilis Sfp phosphopantetheinyl transferase. Q9F4F7. Biochemical Sfp PPTase activity, qHTS. Potency, µM, actives largely listed as inhibitors. actives 3.5% (n = 310,000). AID 1490;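 also: the enzyme is Sfp with the accession as filed and its product quenches rhodamine fluorescence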
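Step 1, compound plus 15 nM Sfp-PPTase, 15 min, room temperature. Step 2, add rhodamine-CoA (5 uM) and BHQ-2-YbbR (12.5 uM). Step 3, read 525/598 nm fluorescence at 0 and 30 min.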
BAZ2B block: inhibitors of human BAZ2B bromodomain; Q9UIF8; AlphaScreen BAZ2B-H3K14Ac peptide displacement; Potency, µM (highest dose often 114 µM), usual class: inhibitors; actives 4.4% (n = 360,000); AID 504333; also: nearly all actives have a fitted effect of over 60% in size
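In this displacement format the biotinylated H3(5-23) peptide acetylated at Lys14 serves as ligand at 50 nM, with BAZ2B at 50 nM in PBS pH 7.4 containing 0.01% Tween-20. Donor and acceptor beads are 10 ug/mL final.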
JMJD2A Tudor: JMJD2A Tudor domain (human) inhibition; actives 4.4% (n = 390,000); AlphaScreen JMJD2A-Tudor / H3K4me3 peptide binding; O75164; Potency, µM (titrated, usually from 114 µM), usual class: inhibitors; also: nearly all actives have a fitted effect of over 50% in size
Target sequence (O75164 whole entry, looked up, the tested form may be a part): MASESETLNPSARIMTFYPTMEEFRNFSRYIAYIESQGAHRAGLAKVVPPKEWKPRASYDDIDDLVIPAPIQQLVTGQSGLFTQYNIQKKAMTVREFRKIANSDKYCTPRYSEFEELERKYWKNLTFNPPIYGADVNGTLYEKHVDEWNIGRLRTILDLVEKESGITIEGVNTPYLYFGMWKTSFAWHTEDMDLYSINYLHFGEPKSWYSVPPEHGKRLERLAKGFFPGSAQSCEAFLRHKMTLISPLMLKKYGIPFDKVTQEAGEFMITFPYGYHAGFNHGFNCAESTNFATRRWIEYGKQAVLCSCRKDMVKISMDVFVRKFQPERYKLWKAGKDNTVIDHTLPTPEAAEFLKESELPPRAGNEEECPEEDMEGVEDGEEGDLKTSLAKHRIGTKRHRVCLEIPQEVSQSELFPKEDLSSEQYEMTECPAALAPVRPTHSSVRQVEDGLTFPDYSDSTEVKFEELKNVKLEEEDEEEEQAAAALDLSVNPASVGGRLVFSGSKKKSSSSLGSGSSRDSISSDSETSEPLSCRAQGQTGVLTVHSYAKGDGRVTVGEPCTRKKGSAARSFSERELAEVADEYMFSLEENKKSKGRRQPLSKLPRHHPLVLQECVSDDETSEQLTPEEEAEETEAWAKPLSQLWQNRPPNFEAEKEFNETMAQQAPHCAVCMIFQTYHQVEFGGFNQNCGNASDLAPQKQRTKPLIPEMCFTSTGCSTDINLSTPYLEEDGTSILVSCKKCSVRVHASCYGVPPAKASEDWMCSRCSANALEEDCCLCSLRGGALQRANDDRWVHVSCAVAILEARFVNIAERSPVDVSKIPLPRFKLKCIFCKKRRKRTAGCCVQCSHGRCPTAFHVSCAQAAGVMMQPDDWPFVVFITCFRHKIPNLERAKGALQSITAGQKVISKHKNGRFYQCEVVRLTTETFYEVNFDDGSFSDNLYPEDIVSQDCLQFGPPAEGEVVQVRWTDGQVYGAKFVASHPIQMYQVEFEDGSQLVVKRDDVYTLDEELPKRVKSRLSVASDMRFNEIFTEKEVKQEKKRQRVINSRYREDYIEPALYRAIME
HP1b chromo inh: inhibitors of HP1-beta chromodomain binding to methylated histone tails. AlphaScreen HP1-beta / biotin-H3K9me3 peptide binding. AID 540317. P83916. actives 0.56% (n = 390,000). Potency, µM (doses to about 114 µM), actives largely listed as inhibitors; also: nearly all actives have a fitted effect of over 70% in size
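HP1-beta protein (50 nM final) preincubated 30 min at room temperature with biotinylated H3(1-18)K9me3 peptide (50 nM) in PBS pH 7.4, 0.01% Tween-20, then compound added for 30 min. AlphaScreen streptavidin donor/nickel chelate acceptor beads (10 ug/mL final), 30 min dark, luminescence read.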
A number is an active result; – = inactive; ? = inconclusive; · = no result given; ! = not active in a repeat; [ ] = another dose, or the depositor's remark. Calls follow the shape of the dose curve; as a rule, active = well fitted curve in the direction sought with a large enough effect; inconclusive = small, poorly fitted or top-dose-only effect, or another doubt; inactive = no such curve, though single readings can be large; an effect the other way counts as inactive or inconclusive.

SMILES | ALOX12 inh | G9a block | Sfp PPTase inh | BAZ2B block | JMJD2A Tudor | HP1b chromo inh
Cc1cccc(C(=O)NC2CCCCCC2)n1 | – | · | · | · | · | ·
C[C@H](NC(=O)c1nc[nH]c1C(=O)N1CCNCC1)C(=O)OC(C)(C)C | – | ? | · | 50µM | 35µM | –
O=[N+]([O-])c1ccc(S(=O)(=O)N2CCN(Cc3ccco3)CC2)cc1 | – | ? | 56µM | 20µM | 8.9µM | 22µM
CCOc1ccc(Nc2cc(C)nc3nc(C)nn23)cc1 | – | 89µM | – | – | – | –
COCCCNC(=S)N/N=C/c1ccc(O)cc1O | – | – | – | 6.3µM | 50µM | –
O=C(COC(=O)c1ccc(-c2nnc(-c3ccccc3)o2)cc1)c1ccc(F)cc1 | – | · | · | · | · | ·
COc1ccc(C2N(c3ccc(C)cc3)CCN2c2ccc(C)cc2)cc1O | – | 18µM | – | 32µM | 28µM | –
CCOC(=O)c1ccc(S(=O)(=O)Nc2ccc(N3CCOCC3)cc2)cc1 | – | 79µM | – | – | – | –
CC(=O)NC1=NN(C(C)=O)C2(S1)C(=O)N(C(C)C)c1ccc(C)cc12 (stereo unspecified) | – | 50µM | – | – | – | –
CCOc1ccc(-c2n[nH]c(C(=O)NN)c2C)cc1 | – | – | – | – | – | –
Cc1c(NC(=O)c2cc3cc(F)ccc3[nH]2)c(=O)n(-c2ccccc2)n1C | – | · | · | · | · | ·
CC(C)(C)c1cc(-c2ccccc2)n[nH]1 | – | · | – | – | – | –
CCc1cccc(OCCCCNCCO)c1 | ? | 10µM | – | 56µM | –[11.4 µM] | –
O=C(CSc1nc2cc(Cl)ccc2s1)NC(=O)NCc1ccco1 | ? | – | 89µM | – | ? | –
C#CCOCCOCCOCCNc1nc(N2CCN(C(=O)[C@H]([C@@H](C)CC)n3cc([C@@H](N)CC(C)C)nn3)CC2)nc(N2CCN(C(=O)[C@H](Cc3cc4ccccc4[nH]3)n3cc([C@@H](N)C(C)CC)nn3)CC2)n1 (stereo partly specified) | · | –[12.7 µM] | – | 50.1µM | · | ·
C=CCn1c(Sc2ncccn2)nc2c1c(=O)[nH]c(=O)n2C | – | · | · | · | · | ·
CCOc1cccc(C(=O)Nc2cc(-c3nn4c(C)nnc4s3)ccc2C)c1 | – | – | – | – | – | –
Cc1ccc(CN[C@@H]2CO[C@H](CNS(=O)(=O)c3ccc(C)cc3)[C@H]2O)cc1 | 28µM | · | · | · | · | ·
Cc1cccc(C)c1-n1cccc1/C=C1\SC(=S)N(c2cccc(C(=O)O)c2)C1=O | 44.7µM | ? | 39.8µM | 50.1µM | ? | ?
S=C1NC2(CCCCCC2)N=C1c1ccccc1 | – | – | – | – | – | –
CCCCCCCCNC(=O)/C(C#N)=C/c1ccccc1[N+](=O)[O-] | – | 40µM | – | – | ? | –
COc1cccc(C2CC(c3ccccc3Cl)n3nc(N)nc3N2)c1 (stereo unspecified) | – | – | – | – | – | –
O=C1SC(c2ccccc2)=C/C1=C\N1CCCCC1 | ? | –[0.0925 µM] | ? | 50µM | 50µM | ?
CCOC(=O)c1ccc(Nc2c(-c3ccc(N(C)C)cc3)nc3nc[nH]n23)cc1 | – | 15.8µM | · | ? | – | –
Cc1nc2sc3c(c2c2nc(C(=O)NCC(C)C)nn12)CC(C)(C)OC3 | – | · | · | · | · | ·
SMILES | ALOX12 inh | G9a block | Sfp PPTase inh | BAZ2B block | JMJD2A Tudor | HP1b chromo inh
O=C(c1cccc(Cl)c1)C1CCCN(Cc2ccc(N3CCNC3=O)cc2)C1 (stereo unspecified) | – | 50µM | – | ? | ? | –
COC(=O)[C@H](NC(=O)[C@@H]1C[C@H](NC(=O)Nc2cccc(SC)c2)CN1C(=O)C=C(C)C)C(C)C | – | · | · | · | · | ·
O=C1CSC(c2cn(-c3ccccc3)nc2-c2ccccc2)N1Cc1ccco1 (stereo unspecified) | 45µM | 11µM | – | ? | ? | –
S=c1nc(C2COc3ccccc3O2)[nH][nH]1 (stereo unspecified) | ? | 3.55µM | 22.4µM | ? | 1.78µM | –
Cc1c(CC(=O)NC(C)C)c2c(n1Cc1ccccc1F)CCCC2=O | – | · | · | · | · | ·
CCNc1ccc(S(N)(=O)=O)cc1[N+](=O)[O-] | ? | 3.5µM | – | – | – | –
CCOC(=O)C1CCN(Cc2ccccn2)CC1 | · | 1.78µM | ? | 50.1µM | · | ·
O=[N+]([O-])c1ccccc1-c1ccc(/C=N/O)o1 | – | · | · | · | · | ·
CCCCCC/C=N/Nc1nnc(Cc2ccc(OC)c(OC)c2)c(=O)[nH]1 | – | – | – | 7.1µM | 0.89µM | –
COc1ccc2c(c1)Cc1sc(NC(=O)c3cccc(F)c3)nc1-2 | – | – | · | – | – | –
O=C1CN(C(=O)c2ccco2)C(c2ccccc2)c2cc(Cl)ccc2N1 (stereo unspecified) | – | ? | – | – | – | –
CCN(C(=O)c1nn(C)c(=O)c2ccccc12)C(C)c1ccc(F)cc1 (stereo unspecified) | – | · | · | · | · | ·
Cc1ccc(C)c(NC(=O)CN(C)C(=O)c2cc(S(=O)(=O)N3CCOCC3)ccc2N2CCCC2)c1 | – | – | – | – | – | –
CCC(C)(C)C1CCC2(CC1)NC(=S)N(c1ccccc1)N2 (stereo unspecified) | ? | 8.9µM | 79µM | ? | – | –
CC(=O)c1c(C)[nH]c(C(=O)NNC(=O)c2ccc(C)cc2)c1C | – | · | · | · | – | –
CC(C)c1ccc(-n2nnnc2SCc2nc3ccccc3o2)cc1 | – | · | · | · | · | ·
Cc1ccc(CNc2nc3ccccc3n2C)o1 | – | – | – | – | – | –
O=C(c1ccc2c3c(cccc13)CC2)C1CCCN(Cc2ccc(OCCO)cc2)C1 (stereo unspecified) | – | · | – | ? | – | –
Fc1cc(CSc2nnc(C3CC3)n2C2CC2)c2ncccc2c1 | – | · | · | · | · | ·
Cc1c(-c2ccccc2)oc2c(C(=O)N3CCN(CC(=O)NC(C)(C)C)CC3)cccc2c1=O | – | · | · | · | · | ·
CO[C@H]1C(=O)[C@]2(C)[C@@H](OC)C[C@H]3OC[C@@]3(OC(C)=O)[C@H]2[C@H](OC(=O)c2ccccc2)[C@]2(O)C[C@H](OC(=O)[C@H](O)[C@@H](NC(=O)OC(C)(C)C)c3ccccc3)C(C)=C1C2(C)C | – | · | · | · | · | ·
Nc1nccnc1C(=O)NCc1cn2ccccc2n1 | – | · | · | · | · | ·
COC(=O)c1cn(C)c2ccc(S(=O)(=O)N3CCCC3)cc2c1=O | – | 50.1µM | – | ? | – | –
COc1ccc(/C=C/C(=O)Nc2sc(C)c(C)c2C(=O)O)cc1 | ? | – | · | – | ? | –
CCOc1ccc(-n2nc(CO)c(C(=O)NCc3ccc4c(c3)OCO4)n2)cc1 | – | · | · | · | · | ·
SMILES | ALOX12 inh | G9a block | Sfp PPTase inh | BAZ2B block | JMJD2A Tudor | HP1b chromo inh
O=C(COc1ccccc1)Nc1nnc(-c2ccco2)o1 | – | ? | – | 18µM | 14µM | –
Cc1ccc2oc(=O)n(CCC(=O)N3CCc4c(nc(C)[nH]c4=O)C3)c2c1 | – | · | · | · | · | ·
CCSC1=N/C(=C\c2ccccc2OC)C(=O)S1 | – | · | · | · | · | ·
COc1ccc(OC)c(-c2cc(C(=O)O)c3ccc(C)c(C)c3n2)c1 | – | · | · | · | · | ·
Cc1cc(C)nc(NC(=O)C2c3ccccc3Oc3ccccc32)n1 | – | 50µM | – | – | – | –
c1ccc(-c2ccccc2OCCCN2CCCCCC2)cc1 | ? | 3.5µM | – | 56µM | 20µM | ?
CN(C)c1ccnc(C(=O)O)c1 | – | 4.47µM | 56.2µM | 22.4µM | 0.708µM | –
O=C(CCc1ccc(O)cc1)c1c(O)cc(O)cc1O | ? | – | 50µM! | – | – | –

Screening data: PubChem, National Center for Advancing Translational Sciences (NCATS)
